An excerpt weighted towards active compounds, which were near 4.6% of everything screened.
D1 ag = agonists of human D1 dopamine receptor. AID 504660. 360,000 compounds, 1% hits. activation, % at 2 µM. HEK293 T-REx D1 cells, calcium flux, agonist mode
Target sequence (P21728 whole entry, looked up): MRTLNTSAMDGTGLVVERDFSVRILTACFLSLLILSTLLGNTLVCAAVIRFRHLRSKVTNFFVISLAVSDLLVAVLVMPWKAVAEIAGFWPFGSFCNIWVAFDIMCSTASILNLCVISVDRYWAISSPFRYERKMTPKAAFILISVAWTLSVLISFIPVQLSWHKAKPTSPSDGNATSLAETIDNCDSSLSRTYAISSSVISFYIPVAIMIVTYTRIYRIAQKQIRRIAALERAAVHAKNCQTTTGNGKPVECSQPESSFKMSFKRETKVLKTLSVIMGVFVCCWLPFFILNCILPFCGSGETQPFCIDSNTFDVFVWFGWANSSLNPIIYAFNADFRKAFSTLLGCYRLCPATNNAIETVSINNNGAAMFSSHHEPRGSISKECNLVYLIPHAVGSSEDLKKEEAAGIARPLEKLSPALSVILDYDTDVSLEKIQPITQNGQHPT
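Tetracycline-induced HEK293 TREx D1 cells, force-coupled to calcium signalling, were dye-loaded with a no-wash calcium kit. Compound was pin-added after a 10 s baseline. Fluorescence was read kinetically at 1 cycle/s for 180 s, with calcium rises flagged as agonism.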
TRHR enhancer = TRH receptor (human) allosteric enhancement; P34981; TRHR cells, fluo-8 calcium fluorescence, EC20 TRH enhancement; enhancement, % at 2 µM; 360,000 compounds, 0.66% hits; AID 493056; in the data active = enhancement above about 30%
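TRHR-expressing cells loaded with fluo-8 calcium dye were read kinetically (ex 480/em 530) during compound addition, then stimulated with an EC20 of TRH (10 nM final). Enhancement of the Gq-mediated intracellular calcium response was scored.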
D1 PAM = enhances dopamine response at the human D1 receptor | 360,000 compounds, 0.036% hits | HEK293 TREx D1 cells, calcium flux, dopamine EC20 potentiation | P21728 | AID 504651 | potentiation, % at 10 µM; in the data active = potentiation above about 30%
D1 antagonist = blocks dopamine activation of the human D1 receptor; P21728; HEK293 TREx D1 cells, calcium flux, dopamine EC80; hits give low values; 360,000 compounds, 3.2% hits; activity change, negative = inhibition, % at 10 µM; in the data active = activity change below about -30%
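Antagonism measured as reduced calcium response to an EC80 dopamine addition following 180 s compound pre-read; cells were inducible HEK293 Trex D1 plated overnight at 30 C, read kinetically at 1 cycle/sec.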
Epigenetic derep = regulators of epigenetic silencing causing reporter derepression in mouse cells. murine LDR cells, GFP reporter derepression, 30 h. Potency, µM (top dose mostly 53.9 µM), most hits filed as activators. 280,000 compounds, 0.2% hits. AID 1865; active = well fitted activation curve with a large enough effect; inconclusive = small, poorly fitted or top-dose-only effect; also: nearly all actives have a fitted effect of over 60% in size
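Reporter derepression read as number of fluorescent GFP-positive objects, 20-120 um in size, counted by laser-scanning cytometer. Mouse LDR line with an epigenetically silenced CMV-GFP locus; compound incubation 30 h, 37 C.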
TRHR ag = agonists of human TRH receptor. P34981. TRHR cells, calcium flux fluo-8, FDSS agonist mode. activation, % at 2 µM. 360,000 compounds, 0.18% hits. AID 493084
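TRHR-expressing cells, plated overnight in medium with 10% serum, were loaded with fluo-8 calcium dye at room temperature. After a 10 s baseline, library compound was pin-added and calcium release was recorded kinetically (ex 480/em 530) as agonist response.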
Of the large screens only hits and unclear results are named; the others gave an inactive call; ! = a repeat was not active. Rule as the data show it, unless noted: active = activation above about 30%; inactive = the rest.

CCOc1ccc(C2NC(=O)C(C#N)=C(S)N2c2ccc(OC)cc2)cc1OC (centres undefined)	none
CNC(=S)SCCOc1ccc(C)cc1	D1 antagonist -91
N#CCc1nn(Cc2ccc(F)cc2)c(=O)c2ccccc12	D1 antagonist -32 (no result: Epigenetic derep)
Cc1cc(C)n(C(=O)c2ccc(NC(=O)CC(C)C)cc2)n1	D1 antagonist -94
CCCn1nc2cc(C(=O)NCC34CC5CC(CC(C5)C3)C4)ccc2c1OCC	none
Cc1ccc(NC(=O)c2cccc3cccnc23)cc1	D1 antagonist -31 (no result: Epigenetic derep)
Cc1cc(C)cc(-n2c(SCC(=O)NC3CCCCC3)nc3c([nH]c4ccccc43)c2=O)c1	none
Cc1cc(OCC(=O)Nc2ccc(S(=O)(=O)N3CCN(C)CC3)cc2)ccc1Cl	none
CCOC(=O)c1oc2cc(OC(C)=O)ccc2c(=O)c1-c1ccc(OC)c(OC)c1	none
Cc1cc(-c2nnc(SCC(=O)c3ccc(Cl)cc3)o2)no1	D1 antagonist -33
Cc1ccc(NC(=O)c2sc3nc(-c4ccncc4)ccc3c2N)cc1	D1 ag 165, Epigenetic derep 22µM
O=C(CCSCc1ccccc1F)N1CCN(c2ccc(F)cc2)CC1	none
CSc1ccc(S(=O)(=O)Nc2ccc3c(c2)OCCO3)cc1	D1 antagonist -30
O=C(O)c1cccc2c3c([nH]c12)CCCC3	D1 antagonist -30.2 (no result: Epigenetic derep)
Cc1ccc2nc(-c3ccc(N4C(=O)CC(N5CCN(CCO)CC5)C4=O)cc3)sc2c1 (centres undefined)	D1 antagonist -36
CCc1ccc(CNC(=O)C2CCCN(c3nn4cc(-c5ccc(F)cc5)nc4s3)C2)cc1 (centres undefined)	Epigenetic derep inconclusive
O=C(Nc1cccc(C(F)(F)F)c1)N1CCC(CN2CCCCCC2)CC1	none
Cc1ccc(NS(=O)(=O)c2cccc(C(=O)NCC(c3ccco3)N3CCCC3)c2)cc1 (centres undefined)	D1 ag 44 (no result: D1 PAM, Epigenetic derep)
CCCOc1ccccc1OCC(=O)Nc1cc(Cl)ccc1-n1cncn1	D1 antagonist -70.9 (no result: Epigenetic derep)
COc1cccc(/C=C/C(=O)OCC(=O)NCC2CCCO2)c1OC (centres undefined)	D1 antagonist -34
CCOC(=O)c1sc(NC(=O)c2ccc(Cl)s2)cc1C	none
CCCN1C(=O)/C(=C/c2c(N3CCNC(=O)C3CC(=O)OC)nc3c(C)cccn3c2=O)SC1=S (centres undefined)	D1 ag 265, D1 antagonist -30, Epigenetic derep 14µM, TRHR ag 76
Nc1c(C(=O)Nc2ccccc2)sc2nc(-c3cccnc3)ccc12	Epigenetic derep 3.55µM
O=C(CSc1nnc(-c2ccccc2F)o1)N1CCc2ccccc21	none
Cc1c2ccccc2nc2c(F)c(N(C)C)c(F)c(F)c12	D1 ag 61.8, TRHR ag 40.0
O=C(N/N=C/c1ccsc1)c1c[nH]c2ccccc12	D1 antagonist -46 (no result: Epigenetic derep)
CCOC(=O)N1CCC(Nc2c(-c3ccc(C)c(C)c3)c(=O)c2=O)CC1	none
CCN1CCCC1CNC(=O)c1ccc(CS(=O)(=O)c2ccccc2C)o1 (centres undefined)	TRHR enhancer 31
Cc1ccc(NC(=O)CN(c2ccc(Cl)cc2)S(=O)(=O)c2cc([N+](=O)[O-])ccc2Cl)c(C)c1	D1 antagonist -56.0
CCOC(=O)CSC1=Nc2ccccc2C2=NC(CCC(=O)NCc3ccccc3)C(=O)N12 (centres undefined)	none
CC(NC(=O)Nc1ccc(Cl)c(Cl)c1)C(c1ccccc1)N1CCOCC1 (centres undefined)	D1 ag 158
COc1ccc(-n2nc([N+](=O)[O-])c(=NCCc3cccc(C)c3)n2O)cc1	D1 antagonist -35
Cc1nc(-c2cccc(NC(=O)c3cccc(S(=O)(=O)N4CCCC4)c3)c2)cs1	D1 antagonist -32 (no result: Epigenetic derep)
COc1ccccc1NC(=O)NCCN1CCN(c2cccc(Cl)c2)CC1	D1 antagonist -40!
CCOc1ccc(NC(=O)CCS(=O)(=O)c2cc3c4c(c2)CCN4C(=O)CC3)cc1	none
O=C(Nc1ccc(-c2csc(Nc3ccccc3)n2)cc1)c1cccc(C(F)(F)F)c1	D1 antagonist -47
Cn1c(=O)oc2cc(S(=O)(=O)NC3CCCc4ccccc43)ccc21 (centres undefined)	D1 antagonist -35.9 (no result: D1 PAM)
Nc1ccc2c(c1)OC1(CCCC1)O2	D1 antagonist -37, Epigenetic derep inconclusive
Cc1cc2c(s1)c1cnn(Cc3ccc(C)c(F)c3)c(=O)c1n2C	none (no result: Epigenetic derep)
CCCS(=O)(=O)Nc1cc(-c2cn3ccc(C)cc3n2)ccc1C	D1 PAM 59
Cc1ccsc1/C=N/NC(=O)c1c[nH]c2ccccc12	none
COc1ccccc1CNC(=O)c1ccc2c(c1)N(Cc1cc(C)ccc1C)C(=O)c1ccccc1S2	D1 antagonist -38
Cc1csc(NC(=O)c2ccc(Cn3nc(C)c(Br)c3C)o2)n1	none (no result: Epigenetic derep)
Cc1ccc(S(=O)(=O)c2nc(Nc3ccccc3)sc2Cl)cc1	none
Cc1nc(/C=C/c2ccccc2)[nH]c(=O)c1-c1ccccc1	D1 antagonist -43
OC(CN1CCCCC1)Cn1c2ccccc2c2ccccc21 (centres undefined)	none (no result: Epigenetic derep)
Cc1ccc(C(=O)CSc2nc3cccnc3n2C)cc1	D1 antagonist -37
Cc1ccc(-c2cc3nccc(-c4cc([N+](=O)[O-])ccc4O)n3n2)cc1	none
CCOC(=O)N1CCC(NC(=O)C2CCN(S(=O)(=O)c3cccc4cccnc34)CC2)CC1	none
Cc1cc(C)c2nc(SCC(=O)N3CC(=O)Nc4ccccc43)c(C#N)cc2c1	Epigenetic derep 10µM
Cc1ccccc1Nc1nnc(-c2ccc(C)c(S(=O)(=O)N3CCOCC3)c2)c2ccccc12	none
O=C(CSc1nc2cc(S(=O)(=O)N3CCOCC3)ccc2o1)Nc1c(F)cccc1F	D1 antagonist -32
COc1cccc(C(=O)Oc2c(CN3CCOCC3)cc(Cl)c3cccnc23)c1	Epigenetic derep 4.47µM
O=C(Nc1ccc(OC(F)(F)F)cc1)Nc1cccnc1	none
CCn1cc(CN2CCC(C(=O)Nc3ccc(Oc4ccccc4F)cc3)CC2)c(C)n1	none (no result: Epigenetic derep)
COc1ccc(CN2CCN(C(=O)CCC(=O)Nc3nnc(CC(C)C)s3)CC2)cc1F	D1 ag 35.7 (no result: Epigenetic derep)
O=C(Nc1ccc(Cl)cn1)c1cccc(S(=O)(=O)N2CCCCC2)c1	D1 ag 31 (no result: D1 PAM, Epigenetic derep)
CCCCCOC(=O)NCC(O)c1ccccc1 (centres undefined)	D1 antagonist -34
O=C(CN1CCN(S(=O)(=O)N2CCOCC2)CC1)Nc1ccc(Cl)c(Cl)c1	D1 antagonist -49.4 (no result: Epigenetic derep)
CCCCN(CCCNC(=O)CN1N=C(c2ccc(C)cc2)CCC1=O)c1ccccc1	none
O=S(=O)(NCc1nc2cccnc2n1Cc1ccc(F)cc1)c1ccc(Cl)s1	none
